sEH inhibitor: inhibitors of human soluble epoxide hydrolase | P34913 | recombinant human sEH enzymatic activity assay | inhibition, % at 2 µM | 0.34% of 91,000 active | AID 707; in the data active means inhibition above about 80%
sEH activator: soluble epoxide hydrolase (human) activation. activation, % at 2 µM. AID 717. P34913. purified human sEH enzymatic activity, activator screen. 0.04% of 91,000 active; in the data active means activation above about 37%
IL1B NFkB inh: blocks IL-1B driven NFkB nuclear translocation in HUVEC cells | HUVEC IL-1B NFkB p65 nuclear translocation imaging | inhibition, % at 2 µM | 0.43% of 94,000 active;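 active means inhibition above about 30% together with a positive call from visual inspection of the well image, limit read from the data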;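 further: nuclear over cytoplasmic p65 intensity ratio measured by imaging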
NFkB transloc pot: enhances IL-1B driven NFkB nuclear translocation | HUVEC IL-1B NFkB p65 nuclear translocation imaging | activation, % at 2 µM | 0.3% of 94,000 active;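 active means activation above 40%, about the mean plus 3 SD, also judged a hit on visual image review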;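 further: percent activation is computed from the nuclear over cytoplasmic p65 intensity ratio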
HUVEC tox IL1B: toxic to HUVEC cells under IL-1B stimulation. HUVEC cell count loss, Hoechst imaging, IL-1B stimulated. cell count reduction, % at 2 µM. 0.41% of 94,000 active;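 active means cell count reduction more than 3 SD above the screen-wide mean, cut at about 70% in these data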
Cav3 T inh: inhibitors of human Cav3.2 T-type calcium channel; O95180; Cav3.2-expressing cells, Fluo-4 calcium fluorescence FDSS; active compounds read low; B-score at 10 µM; 4% of 100,000 active; AID 449739;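 active means single-dose well whose peak fluorescence ratio is a statistical outlier from its plate by either plate-standardised score or position-corrected B-score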
Numbers stand for hits; n = inactive; u = inconclusive; x = no result shown. This is a sample that favours compounds with a hit; in the whole collection about 4.6% have one here.

SMILES	sEH inhibitor	sEH activator	IL1B NFkB inh	NFkB transloc pot	HUVEC tox IL1B	Cav3 T inh
CC(C)n1c(C(=O)OCC(=O)NCc2ccc3c(c2)OCO3)cc2sccc21	n	n	n	n	n	-3.3
N#Cc1cc([N+](=O)[O-])ccc1Oc1cccc(/C=N/NC(=O)c2cccc(Cl)c2)c1	n	n	n	n	n	n
CCOc1ccc2nc(NCCCNS(=O)(=O)c3ccc(F)cc3)c(C#N)cc2c1	n	n	n	n	n	n
Cn1c(C(=O)NCc2ccc3c(c2)OCO3)cc2sccc21	n	n	n	n	n	n
O=S(=O)(NCCSc1ccccc1)c1ccc2c(c1)OCCO2	n	n	n	n	n	-5
Cc1ccc(NC(=O)/C(=C\c2cccc(Br)c2)NC(=O)c2ccco2)cc1	n	n	n	n	n	n
COc1ccc(-c2oc3ccc(N4CCOCC4)cc3c2C#Cc2ccc(N)cc2)cc1	x	x	x	x	x	n
COc1ccc(/C=N/n2cncn2)cc1CSc1ccccn1	n	n	n	n	n	n
CC1CCCC(NC(=O)Nc2cccs2)C1C (centres undefined)	80.5	n	n	n	n	n
CC(=O)C1=C(C)NC(SCC(=O)c2cc(Cl)ccc2Cl)=C(C#N)C1c1ccco1 (centres undefined)	x	x	n	n	n	-3.7
Cc1ccc(N2C(=O)CSC23C(=O)Nc2ccccc23)cc1 (centres undefined)	x	x	n	n	n	n
CC(C)(C)C(=O)Nc1nnc(Cc2ccccc2)s1	n	n	n	42	n	n
CCn1c(CC(=O)Nc2cccc(Cl)c2Cl)nnc1SCCOc1ccc(OC)cc1	n	n	n	n	n	n
CCOc1cc2c3c(c1)C1(Nc4ccccc4S1)C(=O)N3C(C)(C)CC2C (centres undefined)	n	n	n	n	n	-4.2
CC(=O)Nc1ccc(S(=O)(=O)N2CCSC2c2ccc(C)cc2)cc1 (centres undefined)	n	n	n	n	n	-4.2
COc1cc(NC(=O)Cn2nc(C(F)(F)F)c3c2CCCC3)cc(OC)c1OC	n	n	n	n	71	n
CCN(CC)c1ccc2cc(C(=O)Nc3ccccn3)c(=O)oc2c1	x	x	x	x	x	n
Cc1ccc(OCC(=O)NCCN2CCCC2)cc1	n	n	n	n	n	n
CCOc1cc2c3c(c1)C1(OCCO1)C(=O)N3C(C)(C)CC2C (centres undefined)	n	n	n	n	n	n
COc1cccc(CNC(=O)C2CCN(Cc3cnn(-c4ccccc4)c3-n3cccc3)CC2)c1	n	n	n	63	n	-4.6
Cc1ccc(NC(=O)CSC(N)=O)cc1Cl	n	n	n	n	n	-6.3
O=C(NCCNC(=O)c1cc(OCC(F)(F)F)ccc1OCC(F)(F)F)Nc1ccc(Cl)cc1	n	n	n	n	n	-4.1
CCOC(=O)c1c(C)[nH]c(C(=O)Cn2nnc(-c3ccccc3Cl)n2)c1C	x	x	n	n	n	n
CCn1cc(/C=N\NC(=O)c2ccc3c(c2)c(C)c(C)n3Cc2ccccc2)c(C)n1	n	n	n	n	n	-6.6
CC1(c2ccccc2)CC(C)(C)N(C(=O)C2CCCO2)c2ccccc21 (centres undefined)	n	n	n	n	n	-4.53
SMILES	sEH inhibitor	sEH activator	IL1B NFkB inh	NFkB transloc pot	HUVEC tox IL1B	Cav3 T inh
Cc1ccc(C)c(CSc2nnc([C@@H](N)C(C)C)o2)c1	n	n	n	n	n	n
COc1ccc(-c2cn3ccc4ccccc4c3n2)cc1	n	n	n	40.4	n	n
CCOC(=O)c1c(C)[nH]c(C(=O)CN2C(=O)NC(CC)(c3ccccc3)C2=O)c1C (centres undefined)	n	n	n	n	n	-5.7
O=C(Nc1ccc(N2CCOCC2)c(Cl)c1)c1cc(F)c(F)cc1Cl	n	n	n	n	n	n
Cc1ccc(C(=O)NCCSc2ccc(Cl)cc2)cc1[N+](=O)[O-]	n	n	n	n	n	-5.81
COc1ccc(OC)c(S(=O)(=O)N2CCC(C(=O)Nc3cccc(C)c3C)CC2)c1	n	n	n	n	n	n
Cn1c(=O)c2c(SCC(=O)N3CCOCC3)nc(CC(C)(C)C)nc2n(C)c1=O	n	n	n	n	n	n
O=C(Nc1cccc(S(=O)(=O)C(F)F)c1)c1ccc(Cl)c(S(=O)(=O)N2CCOCC2)c1	x	x	x	x	x	n
CCN(CC)CCn1c(O)c(N=O)c2ccccc21	x	x	n	u	n	n
COC(=O)c1cc(OC)c(OC)cc1NC(=S)N1CCN(C)CC1	n	n	n	n	73.1	n
O=C(NC(Cc1ccccc1)C(=O)OCC(=O)N1CCc2ccccc21)c1ccco1 (centres undefined)	x	x	x	x	x	-4.7
CC(C)N(C(=O)CSc1nnnn1C1CCCC1)C(C)C	n	n	n	n	n	-3.7
CNC(=O)C1CCC(=O)N1Cc1ccccc1Cl (centres undefined)	n	n	n	n	n	n
CC(C)C(=O)Nc1cccc(C(=O)NCCc2ccc(S(N)(=O)=O)cc2)c1	n	n	n	n	n	n
Cc1ccc(SCCNC(=O)c2ccc(C)c([N+](=O)[O-])c2)cc1	n	n	n	n	n	-5.62
Cc1cc(NC(=O)CSc2c(C)[nH]c3ccccc23)no1	x	x	x	x	x	-5.6
COc1ccc(S(=O)(=O)N2CCCN(CC(=O)Nc3ccc4c(c3)OCO4)CC2)cc1	n	n	n	n	n	n
CCOc1ccc(C2=Nn3c(nnc3-c3ccccc3OC)SC2)cc1	n	n	n	n	n	-5.33
Cc1ccc(OCC(=O)N/N=C/c2cn[nH]c2-c2ccc(Cl)c(Cl)c2)cc1	n	n	n	n	n	n
COc1ccc(NS(=O)(=O)c2ccc(Br)s2)cc1OC	n	n	n	n	n	n
COc1cccc(OC)c1-c1nn2c(-c3ccccc3Cl)nnc2s1	n	n	n	n	n	n
Cc1ccccc1-c1nc(S(=O)(=O)c2ccc(Br)cc2)c(NCc2cccnc2)o1	n	n	n	n	n	-2.5
Cc1cccc(-c2nc(CN3CCCC(C(=O)NC4CCCCC4)C3)c(C)o2)c1 (centres undefined)	n	n	n	n	n	-5.1
COc1ccc(OCCSc2nnc(CC(=O)Nc3cccc(Cl)c3Cl)n2C)cc1	n	n	n	n	n	-4.04
Cc1ccc(C(=O)NCC2(c3ccccc3)CCCC2)cc1	n	n	n	n	n	-3.9
SMILES	sEH inhibitor	sEH activator	IL1B NFkB inh	NFkB transloc pot	HUVEC tox IL1B	Cav3 T inh
c1ccc(Oc2nc(NCc3ccco3)nc(NCc3ccco3)n2)cc1	n	n	n	n	n	n
Cc1ccc(NC(=O)CSc2nnc([C@@H]3CCCN3C(=O)OC(C)(C)C)o2)c(C)c1	n	n	n	n	n	x
CCOc1ccc(N2CC(C(=O)Nc3ccccc3OC)CC2=O)cc1 (centres undefined)	n	n	n	n	n	-5.09
O=C(/C=C/c1ccc(Cl)cc1)N1CCN(c2ncccn2)CC1	n	n	n	n	n	n
CC(C)CCNC(=O)C(c1ccco1)N(Cc1cccs1)C(=O)Cn1nnc2ccccc21 (centres undefined)	x	x	x	x	x	-4.7
O=Cc1cc2ccccc2nc1SCc1ccc(Cl)cc1	n	n	n	n	n	n
Cc1ccc(CCNC(=O)C2CCC(CNc3c(N4CCC(C)CC4)c(=O)c3=O)CC2)cc1 (centres undefined)	x	x	x	x	x	n
